Assay outcomes as filed in PubChem BioAssay.
Most compounds without a hit are left out; they make up all but 3% or so of the library.
D3 antag: qHTS of D3 Dopamine Receptor Antagonist: qHTS; D(3) dopamine receptor (Homo sapiens), P35462; max response, negative = inhibition, %; D3R cells, DiscoveRx beta-arrestin luminescence, antagonist mode; stronger effect = lower value; AID 652054, 2013; hit rate 2.5% among 360,000; in the data active means max response below about -50%; inconclusive means no clear call, values can overlap the other calls; further: on the % scale 0 is the no-effect control and ±100 the full control effect
Target sequence (P35462 whole entry, looked up): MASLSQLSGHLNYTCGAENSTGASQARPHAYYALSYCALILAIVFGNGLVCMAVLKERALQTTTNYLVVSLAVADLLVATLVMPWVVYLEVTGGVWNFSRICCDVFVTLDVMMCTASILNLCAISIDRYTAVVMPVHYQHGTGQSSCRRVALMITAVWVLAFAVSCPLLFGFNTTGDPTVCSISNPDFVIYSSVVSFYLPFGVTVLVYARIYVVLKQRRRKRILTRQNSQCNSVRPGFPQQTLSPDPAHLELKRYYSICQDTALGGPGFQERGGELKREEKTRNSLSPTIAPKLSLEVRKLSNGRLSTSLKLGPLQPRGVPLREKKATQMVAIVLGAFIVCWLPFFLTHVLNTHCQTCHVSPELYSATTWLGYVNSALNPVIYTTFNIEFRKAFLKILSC
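Cells plated overnight at 1500 cells/well, then exposed to library compounds with dopamine controls for 90 minutes at 37 degrees C. DiscoveRx reagent added for 30–60 minutes at room temperature; luminescence read, quantitative HTS format.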
DRD3 agonist: qHTS of D3 Dopamine Receptor Agonist: qHTS | D(3) dopamine receptor (Homo sapiens), P35462 | D3R DiscoveRx beta-arrestin cells, luminescence, 90 min | max activation, % | hit rate 0.58% among 410,000; in the data active means max activation above about 30%; further: 0% is about no effect
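Agonist-mode cell screen: cells plated at 1500/well and incubated overnight at 37 °C, then exposed to library compounds for 90 min at 37 °C. Detection reagent was added for 30–60 min at room temperature, and luminescence was read.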
Nrf2 activator: qHTS of Nrf2 Activators; AREc32 ARE-luciferase reporter (MCF7-derived line), luminescence, 24 h; Potency, µM (series often up to 46.1 µM), without a hit: at the highest dose activation, hits mostly activators; hit rate 0.31% among 410,000; further: potency means the concentration at half of the fitted maximal effect; % of control where 0% means no effect; nearly all actives have a fitted effect of over 65% in size
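ARE-driven firefly luciferase activity in AREc32 cells measured after a 24 hr compound exposure at 37 deg C, using Steady-Glo reagent and a 30 min room-temperature hold.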
Glioma ERSR ind: qHTS for Inducers of the Endoplasmic Reticulum Stress Response (ERSR) in Human Glioma: qHTS. U87-MG GRP78 promoter luciferase reporter, 16 h. Potency, µM, without a hit: at the highest dose activation, most hits filed as activators. hit rate 0.02% among 420,000. AID 602332, 2012; further: potency means the concentration at half of the fitted maximal effect; series mostly up to about 76 µM; % of control where 0% means no effect; nearly all actives have a fitted effect of over 35% in size
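Stably transfected U87-MG glioma cells carrying a GRP78-based luciferase sensor; 16 h compound incubation. Luminescence end-point read 10 min after Bright-Glo addition at room temperature.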
* = called active by the depositor; ? = inconclusive; . = not tested or not shown; ! = a repeat was not active; [ ] = remark or other dose. Unless noted, the call rests on the fitted dose curve; in most records, active means well fitted curve in the direction sought with a large enough effect; inconclusive means small, poorly fitted or top-dose-only effect, or another doubt; inactive means no such curve, though single readings can be large; an effect the other way counts as inactive or inconclusive.

SMILES	D3 antag	DRD3 agonist	Nrf2 activator	Glioma ERSR ind
Cc1ccc(C23CC4CC(CC(NC(=O)N5CCN(C)CC5)(C4)C2)C3)cc1	?	-18	4%	-6%
COc1ccc(NC(=S)N(CCCN2CCCCC2)Cc2cccs2)cc1	-87*	-32	0%	-2%
O=C(CCN1CCN(c2ccccc2)CC1)Nc1ccccc1F	?	34*	0%	5%
O=C1NC(=S)SC1=Cc1ccccc1Cl	16	38*	9%	5%
Cc1onc(-c2ccccc2Cl)c1C(=O)Nc1nnc(C2CCCCC2)s1	.	.	.	0%
CN(Cc1ccccc1)C(=O)c1ccc(NC(=O)Cc2ccc(NC(=O)C3CCN(C(=O)CCc4ccccc4)CC3)cc2)cc1	?	-7	2%	2%
O=C(Nc1ccc(Cl)cc1)c1csc(COCCO)n1	0	2	1%[9.22 µM]	1%
CSc1ccc(-c2nc3ccc(C)cn3c2Nc2ccccc2C)cc1	.	1	2%	0%
CCOC(=O)C1=C(C)NC(C)=C(C(=O)OCC)C1c1cn(-c2ccccc2)nc1-c1ccco1	1	5	5%	-6%
CCc1ccccc1NC(=O)C1CCN(S(=O)(=O)c2cn(C)cn2)CC1	.	5	-1%	-1%
Cc1c(C(=O)Nc2ccc(S(=O)(=O)N(C)C3CCN(C)CC3)cc2)oc2ccccc12	-19	-20	15%	-2%
COc1ccccc1OCC(=O)N(Cc1ccc(N(C)C)cc1)CC1CCCO1 (configuration not stated)	.	0	5%	-1%
CN1CCC(N(Cc2cccs2)c2ccccc2)CC1	.	-18	.	-1%
CCCN(c1ccc(C(=O)OC)cc1)S(=O)(=O)c1ccccc1	5	6	0%	-1%
S=C(NCCN(C1CCCCC1)C1CCCC1)Nc1cccc(Cl)c1	-102*	-38	7%	-4%
CCC(c1nnnn1-c1c(C)cccc1C)N1CCN(CC)CC1 (configuration not stated)	14	2	0%	.
CCOC(=O)c1cnc2cc(-c3ccc(OCC)cc3)nn2c1-c1ccccc1	.	36*	-1%	-3%
COc1ccc(-c2nnc(SCC(=O)Nc3ccc(Cl)cc3)n2C)cc1	-57*	-6	0%	-2%
Fc1ccccc1N1CCN(Cc2cc(-c3ccccc3)on2)CC1	-88*	-5	0%	0%
Cc1ccc(CN2CCc3nnc(C(NS(C)(=O)=O)C(C)C)n3CC2)cc1C (configuration not stated)	.	.	.	-3%
COc1ccccc1Cn1c(C)c(C(=O)NCc2cccc(C)c2)sc1=O	-57*	-4	0%	-2%
Cc1onc(-c2ccccc2)c1C(=O)N[C@@H]1C(=O)N2[C@@H](C(=O)O)C(C)(C)S[C@@H]12	.	.	.	-1%
O=C(Nc1ccc(Cl)cn1)c1cnn2c1NC(=C1CC1)C=C2C(F)F	.	.	.	-4%
CC(C)(C)OC(=O)NCCc1nnc(SCc2ccc(Cl)cc2Cl)o1	30	-3	2%	-1%
CCOc1ccc(NC(=O)CNC(=O)c2nn(-c3ccc(OC)c(OC)c3)c(=O)c3ccccc23)cc1	86	37*	0%	-2%
SMILES	D3 antag	DRD3 agonist	Nrf2 activator	Glioma ERSR ind
COc1cc(CN2CCc3nnc(C(NS(C)(=O)=O)C(C)C)n3CC2)ccc1F (configuration not stated)	.	.	.	-5%
COc1cc(CN2CCN(S(=O)(=O)c3ccccc3)CC2)cc(OC)c1OC	19	7	0%	-3%
CCNC(=O)C1CCCN(Cc2cc(C(F)(F)F)ccc2Cl)CC1 (configuration not stated)	-76*	-20	-1%	-2%
COc1ccc(-c2csc(N(CCCN(C)C)C(=O)c3ccccc3Cl)n2)cc1	-71*	-24	0%	-6%
COc1cc2c(-c3ccc(O)cc3)nc3c(c(C)nn3-c3ccccc3)c2cc1OC	29	80*	1%	-3%
O=C(NC(c1ccc(Cl)cc1)c1cc(Cl)c2cccnc2c1O)c1cccnc1 (configuration not stated)	-100*	2	3%	-2%
COc1cccc(CNC(=O)C(Cc2ccccc2)NS(=O)(=O)c2ccc3c(c2)CCN3C(C)=O)c1 (configuration not stated)	.	2	0%	-2%
C[C@H](N)C(=O)NCC(=O)N[C@H]1CSSC[C@@H](C(=O)O)NC(=O)[C@H](CO)NC(=O)[C@H]([C@@H](C)O)NC(=O)[C@H](Cc2ccccc2)NC(=O)[C@H]([C@@H](C)O)NC(=O)[C@H](CCCCN)NC(=O)[C@@H](Cc2c[nH]c3ccccc23)NC(=O)[C@H](Cc2ccccc2)NC(=O)[C@H](Cc2ccccc2)NC(=O)[C@H](CC(N)=O)NC(=O)[C@H](CCCCN)NC1=O	.	.	.	-6%
CCCCC(Sc1ccc2nnc(-c3ccccn3)n2n1)C(=O)O (configuration not stated)	.	.	.	-2%
CC(C)(C)OC(=O)N(Cc1ccccc1)Cc1ccc(OCc2cccc(NC(=O)C3CC3)c2)cc1	113	65*	4%	8%
COc1ccc(NC(=O)CNC(=O)c2nn(-c3ccc(OC)c(Cl)c3)c(=O)c3ccccc23)c(OC)c1	82	30*	0%	-5%
CN(C)c1ccc(/C=C/N2C=CCc3c2ccc2ccccc32)cc1	.	.	.	-11%
COc1ccc(C(=C2C(=O)Nc3ccccc32)c2ccc(OC)cc2)cc1	.	.	.	2%
CCc1nc(C)c(-c2ccccc2)c(=O)[nH]1	-94*	-7	0%	-3%
c1csc(-c2ccc3ccccc3n2)c1	21	11	18µM*	4%
CC(C)(C)C(=O)OCC(=O)[C@H]1CC[C@H]2[C@@H]3CCC4=CC(=O)CC[C@]4(C)[C@H]3CC[C@]12C	.	-5	.	.
COc1ccsc1C(=O)N1CCN(Cc2ccc3c(c2)OCO3)CC1	-63*	-2	0%	-3%
Cc1ccc(S(=O)(=O)c2nc(S(C)(=O)=O)sc2N2CCC(O)CC2)cc1	-7	1	8.9µM*	-3%
Cc1ccc(NC(=O)COC(=O)CCc2c(C)nc3ncnn3c2C)cc1	-12	32*	0%	-1%
COCC(=O)N1CCCC(C(=O)c2ccc3c4c(cccc24)CC3)C1 (configuration not stated)	14	-7	4%	5%
COc1ccc(C(NC(=O)C2CCN(CCOc3ccc(Cl)cc3)CC2)c2cccs2)cc1 (configuration not stated)	-81*	-18	5%	3%
COc1ccccc1-n1c(-c2ccco2)n[nH]c1=S	20	1	-1%	-9%
CCN(CC)CCOC(=O)c1ccc(N)cc1Cl	.	-9	.	-5%
CC(C)N(Cc1ccccc1)C(=O)Cn1ncc2c3ccccc3n(Cc3ccccc3)c2c1=O	.	0	0%	-2%
COC(=O)C(=C/C(C)=C/c1cccnc1)C(=O)OC	-52*	1	0%	-13%
COc1ccccc1N1CCN(C(CNS(=O)(=O)c2cccs2)c2cccnc2)CC1 (configuration not stated)	-50*	-7	0%	-2%
